# Source: PubChem BioAssay
# Rows were chosen to be rich in hits. Some 19% of all compounds tested hit in one or more screens of this group.
# uPA generation: qHTS for Inhibitors of Cell Surface uPA Generation; cell surface uPA generation assay, qHTS; Potency, µM (series often up to 38.3 µM), usual class: inhibitors; actives 0.31% (n = 330,000); AID 540303, 2011; active means well fitted inhibition curve with a large enough effect; inconclusive means small, poorly fitted or top-dose-only effect; inactive means no such curve, though single readings can be large or run the other way; tested in mouse RAW 264.7 cells; further: nearly all actives have a fitted effect of over 55% in size
# TDP1 cell noCPT: qHTS for Inhibitors of human tyrosyl-DNA phosphodiesterase 1 (TDP1): qHTS in cells in absence of CPT; DT40 Tdp1-/- hTDP1 cells, no CPT, ATP luminescence, 48 h; Potency, µM (doses to about 46.2 µM), actives largely listed as inhibitors; actives 15% (n = 420,000); further: nearly all actives have a fitted effect of over 55% in size
#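 Growth of hTDP1-complemented DT40 Tdp1-knockout cells is measured by ATP luminescence after at least 48 hr compound exposure at 37 °C, with DMSO substituting for the 20 nM CPT used in the parallel screen.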
# IL-1B inflam inh: qHTS for Inhibitors of Inflammasome Signaling: IL-1-beta AlphaLISA Primary Screen; AID 743279, 2014; activity change, % at 57.5 µM; THP-1 LPS/ATP IL-1B secretion, AlphaLISA, 16 h; active compounds read low; actives 4.7% (n = 360,000); in the data active means activity change below about -50%; inconclusive means mostly about -30% to -49%
#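 Secreted IL-1B measured by AlphaLISA bead assay after 16 h compound exposure of THP-1 cells; compounds (final up to 57.5 uM) added 1 h before LPS (250 ng/mL) and ATP (1.25 mM) stimulation; lower signal means less secretion.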
# HT1080 IDH1KD tx: qHTS for induction of synthetic lethality in tumor cells producing 2HG: qHTS for the HT-1080-IDH1KD cell line. HT-1080 IDH1 knockdown viability, ATP luminescence, 48 h. Potency, µM (top dose mostly 46.1 µM), hits mostly cytotoxic. actives 2% (n = 360,000)
#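 Viability of IDH1-knockdown HT-1080 fibrosarcoma cells was assessed by CellTiter-Glo after 48 h at 37 °C with titrated compound; concentration-effect curves were classified by fit quality and response size.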
# HT1080NT lethal: qHTS for induction of synthetic lethality in tumor cells producing 2HG: qHTS for the HT-1080-NT fibrosarcoma cell line; HT-1080-NT fibrosarcoma viability, CellTiter-Glo ATP luminescence, 48 h; Potency, µM (top dose mostly 46.1 µM), usual class: cytotoxic; actives 1.6% (n = 360,000); AID 686970, 2013;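 further: NT is the 2HG producing partner of a matched IDH1 knockdown line; nearly all actives have a fitted effect of over 55% in size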
#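 Viability of the 2HG-overproducing fibrosarcoma line after 48 hours of compound exposure at 37 degrees C was determined by luminescence with CellTiter-Glo, and concentration-effect curves were then fitted and categorized.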
# DT40 TDP1 CPT: qHTS for Inhibitors of human tyrosyl-DNA phosphodiesterase 1 (TDP1): qHTS in cells in presence of CPT. chicken DT40 Tdp1-/-;hTDP1 cells + 20 nM CPT, ATP luminescence, 48 h. Potency, µM (titrated, usually from 46.2 µM), actives largely listed as inhibitors. actives 12% (n = 420,000). AID 686979, 2013; further: nearly all actives have a fitted effect of over 55% in size
#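 Cell growth measured by CellTiter-Glo luminescence after a minimum 48 h, 37 C compound exposure with 20 nM CPT in Tdp1-knockout DT40 cells stably expressing hTDP1, seeded 400/well; qHTS titration format.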
# Hits are given with their value; 0 = inactive; ? = inconclusive; - = no result given; ! = a repeat was not active; [ ] = another dose, or the depositor's remark. Unless noted, the call rests on the fitted dose curve; in most records, active means well fitted curve in the direction sought with a large enough effect; inconclusive means small, poorly fitted or top-dose-only effect, or another doubt; inactive means no such curve, though single readings can be large; an effect the other way counts as inactive or inconclusive.
SMILES,uPA generation,TDP1 cell noCPT,IL-1B inflam inh,HT1080 IDH1KD tx,HT1080NT lethal,DT40 TDP1 CPT
COc1cccc(C(=O)NCc2nc(-c3cccc(NC(=O)c4ccoc4C)c3)oc2C)c1,-,?,-,-,-,0[9.04 µM]
Oc1ccc(O)c2c1C1(Cl)C(Cl)=C(Cl)C2(Cl)C1(Cl)Cl,0,16µM,-61,23µM,?,23µM
COC(=O)C1=C(c2ccc3ccccc3c2)C[C@@H]2CC[C@H]1N2C(=O)N1CCCC1,?,3.3µM,0,0,0,2.9µM
CCOC(=O)C1(CCc2ccccc2)CCN(Cc2csc(C(C)=O)c2)CC1,0,?,0,?,?,?
O=C(NCC1=C(c2ccc3ccccc3c2)C[C@@H]2CC[C@H]1N2Cc1ccco1)c1cccnc1,-,?,0,0,0,0
COC(=O)C1=C(c2c(C)noc2C)C[C@@H]2CC[C@H]1N2C(=O)NCCOc1ccccc1,0,0,0,0,0,0
COc1cc2c(cc1OC)-c1c(OC)c(OC)cc3c1[C@H](C2)N(C)CC3,?,16.4µM,0,0,0,?
O=C1/C(=C\c2ccc(Cl)cc2Cl)N2CCC1CC2,0,?,0,0,0,0
CC(N)C(=O)NC1C2C(=C(O)CC(O)C2O)C(=O)OC1(C)C(Cl)Cl (stereo not given),0,0.16µM,-100,0.92µM,?,0.18µM
COc1cc([C@@H]2c3cc4c(c(O)c3C[C@H]3COC(=O)[C@@H]32)OCO4)cc(OC)c1OC,-,0.126µM,-,-,-,0.159µM
CC1(C)C(=O)C=C[C@@]2(C)C1CC(O)[C@]1(C)C2CC[C@@]2(C)C(c3ccoc3)OC(=O)C3O[C@]312 (stereo not given in full),-,12µM,-,-,-,13µM
CCN(Cc1ccc(Cl)nc1)/C(=C/[N+](=O)[O-])NC,-,0,-,-,-,0
COC(=O)CCCNC(=O)CN1CC(c2ccccc2)CC1=O (stereo not given),0,0,0,0,0,0
COC[C@H]1OC(=O)c2coc3c2[C@@]1(C)C1=C(C3=O)[C@@H]2CCC(=O)[C@@]2(C)C[C@H]1OC(C)=O,0,1.84µM,-101.4,23.1µM,?,0.92µM
c1ccc2c(NC3=NCCS3)cccc2c1,0,0,0,0,0,0
COc1ccc(CCNC(=O)COC(=O)Cc2ccccc2)cc1,0,?,0,0,0,0
Cc1ccc(Cn2cccc(C(=O)Nc3cc(C)on3)c2=O)cc1,-,0,-,-,-,0
COc1ccc2c(c1O)-c1c(OC)c(OC)cc3c1[C@@H](C2)N(C)CC3,-,0,-,-,-,0
CSCCC(c1nnnn1C1CCCC1)N1CCC2(CC1)C(=O)NCN2c1ccccc1 (stereo not given),-,?,0,0,0,?
C=CCN(CC=C)Cc1c[nH]c2ccccc12,0,?,0,0[9.24 µM],0,12µM
O=C(Nc1sc2c(c1C(=O)O)CCCCC2)c1cccs1,?,?,0,0,0,?
Nc1ccc2c(c1)oc1ccccc12,0,0,0,0,0,0
COC(=O)C1=C(c2ccc(OC(F)(F)F)cc2)C[C@@H]2CC[C@H]1N2C(=O)NCCOc1ccccc1,0,18.4µM,?,0,0,23.1µM
CCN(CC)c1ccc(CN2CC=C(c3ccc(F)cc3)CC2)cc1,0,18µM,0,?,?,18µM
O=C(CSc1nc2ccccc2c(=O)n1-c1ccccc1)Nc1ccc2c(c1)CCC2,-,21µM,0,0,0,?
SMILES,uPA generation,TDP1 cell noCPT,IL-1B inflam inh,HT1080 IDH1KD tx,HT1080NT lethal,DT40 TDP1 CPT
Cc1ccccc1OCC(=O)N1CCN(CCc2ccccn2)CC1,-,0,-,-,-,0
Cc1ccc(/C=C2/C(=O)NC(=O)N(CC3CCCO3)C2=O)s1 (stereo not given),0,?,0,0,0,0
CC(=O)OCC(=O)[C@H]1CC[C@H]2[C@@H]3CC[C@H]4C[C@H](O)CC[C@]4(C)[C@H]3C(=O)C[C@]12C,0,0,0,0,0,0
COc1ccc(C(=O)C2CCCN(Cc3ccc(C)s3)C2)c(OC)c1 (stereo not given),0,21µM,0,0,0,?
CC(=O)[C@H]1CC[C@H]2[C@@H]3CC[C@H]4C[C@H](O)CC[C@]4(C)[C@H]3C(=O)C[C@]12C,0,12µM!,0,0,0,?
CC12CC[C@H]3[C@@H](CCC4(O)C[C@H](O)CCC34/C=N/NC(=O)Cc3ccccc3)C1(O)CCC2C1=CC(=O)OC1 (stereo not given in full),0,0,0,?,?,0
CCCNC(=O)N1[C@H]2CC[C@@H]1C(C(=O)OC)=C(c1ccc(OC)c(OC)c1)C2,0,0,0,0,?,0
C=C1C(=O)O[C@H]2C[C@@H](C)[C@@H]3C=CC(=O)[C@@]3(C)C[C@H]12,0,0.65µM,-111,8.2µM,?,1µM
Fc1ccc(Cn2nnnc2CN2CCC(n3nnc4cc(C(F)(F)F)ccc43)CC2)cc1,0,?,?,0,0,18µM
O=C1COc2ccc(-c3csc(=Nc4ccc(OC(F)F)cc4)n3CC3CCCO3)cc2N1 (stereo not given),-,16.4µM,-65.4,?,?,?
C/C(=C\c1csc(C)n1)[C@@H]1C[C@@H]2O[C@]2(C)CCC[C@H](C)[C@H](O)[C@@H](C)C(=O)C(C)(C)[C@@H](O)CC(=O)O1,-,0.0013µM,-,-,-,0.0012µM
CN1C2c3ccccc3C3C4c5ccccc5C(C31)C(C2[N+](=O)[O-])N4C (stereo not given),0,?,0,0,0,0
CCC1C2CC3C4N(C)c5ccccc5[C@]45CC(C2C5O)N3C1O (stereo not given in full),-,0.37µM,-,-,-,0.46µM
COc1ccc(OC)c(-n2c(O)c(/C=C3\C=Nc4ccccc43)c(=O)[nH]c2=O)c1,0,0,0,0,0,?
CC1CCN(C(=O)CCl)CC1,?,16.4µM,?,0,0,?
Cc1ccc(NC2=NCCCS2)c(C)c1C,0,?,0,0,0,0
Cc1ccc(C2=CCNCC2)cc1,0,0,0,0,0,0
CC1Oc2cc3c(-c4c(O)cc(O)c5c(O)c6c(cc45)OC(C)C(C)C6=O)c(O)cc(O)c3c(O)c2C(=O)C1C (stereo not given),5.6µM,0.12µM,?,8.2µM,4.6µM,0.016µM
COCCNC(=O)N1[C@H]2CC[C@@H]1C(C(=O)OC)=C(c1ccc(-c3ccccc3)c(F)c1)C2,0,1.8µM,0,0,0,1.8µM
Cc1c(C(=O)OC2CCCCC2)[nH]c2c1C(=O)CC(c1ccccc1)C2 (stereo not given),-,2.1µM,-,-,-,4.6µM
CC(C)NS(=O)(=O)c1ccc2c(c1)oc(=O)n2C,0,?,0,0,0,0
